Among all 5,500 compounds or so, about 2,000 (36%) were called active. Not shown: some 18% with an inconclusive outcome. Rule as the data show it: active = normalized growth mostly below about 0.91 (no sharp cut-off); inconclusive = no clear call, values can overlap the other calls; inactive = mostly above about 0.92. The list shows a part of the results.
Experiment: chemical genetic growth profiling, strain panel (AID 1159580);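 also: tested at 20 µM; growth read once vehicle control cultures reached saturation at 30 °C; 1 = growth at the plate median or of vehicle wells; lower values mean less growth of the strain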
Conditions: S. cerevisiae deletion strains, growth OD

Measured: normalized growth

CC(C)N(Cc1ccc(N(C)C)cc1)S(=O)(=O)c1cc(Cl)c(Cl)cc1Cl
inactive: locus YAL013W, strain DEP1, hits give low values 1 | locus YBR229C, strain ROT2, hits give low values 1.01 | locus YDL101C, strain DUN1, hits give low values 1.03 | locus YDL134C, strain PPH21, hits give low values 1.01 | locus YDR150W, strain NUM1, hits give low values 1.01 | locus YEL061C, strain CIN8, hits give low values 0.986 | locus YGR078C, strain PAC10, hits give low values 1.02 | locus YHR030C, strain SLT2, hits give low values 1.07 | locus YHR087W, strain rtc3, hits give low values 1 | locus YJR043C, strain POL32, hits give low values 1.01 | locus YJR075W, strain HOC1, hits give low values 1.02 | locus YKL190W, strain CNB1, hits give low values 1.01 | locus YLR039C, strain RIC1, hits give low values 1.01 | locus YLR058C, strain SHM2 (second series), hits give low values 1 | locus YLR085C, strain ARP6, hits give low values 1.06 | locus YLR262C, strain YPT6, hits give low values 0.999 | locus YML094W, strain GIM5, hits give low values 1.02 | locus YMR219W, strain ESC1, hits give low values 1 | locus YMR263W, strain SAP30, hits give low values 1.02 | locus YNL128W, strain TEP1, hits give low values 1.02 | locus YNL153C, strain GIM3, hits give low values 1.03 | locus YNL298W, strain CLA4 (second series), hits give low values 1.03 | locus YNL322C, strain KRE1, hits give low values 1.01 | locus YNR030W, strain Alg12, hits give low values 1.04 | locus YOL006C, strain TOP1, hits give low values 1.08 | locus YPL055C, strain LGE1, hits give low values 1 | locus YPL241C, strain CIN2, hits give low values 1.04 | locus YPR135W, strain CTF4, hits give low values 1.1

From PubChem BioAssay AID1159580 (chemical genetic matrix, 2015)
